One sequence from article PMC7862700, “An all-to-all approach to the identification of sequence-specific readers for epigenetic DNA modifications on cytosine” can be followed below.

Common to all, as to assay: DAPPL (digital affinity profiling via proximity ligation, sequencing); 10 mM Tris-HCl pH 7.5, 50 mM NaCl, 1 mM DTT, 4% glycerol, room temperature, 30 min; GST-TFs on glutathione beads, 16-mer random dsDNA library, 0.1% formaldehyde crosslink after washing; high values mean tight binding
In one assay the target is T1, FEV (Homo sapiens, UniProt Q99581 1-238).
T1 sequence: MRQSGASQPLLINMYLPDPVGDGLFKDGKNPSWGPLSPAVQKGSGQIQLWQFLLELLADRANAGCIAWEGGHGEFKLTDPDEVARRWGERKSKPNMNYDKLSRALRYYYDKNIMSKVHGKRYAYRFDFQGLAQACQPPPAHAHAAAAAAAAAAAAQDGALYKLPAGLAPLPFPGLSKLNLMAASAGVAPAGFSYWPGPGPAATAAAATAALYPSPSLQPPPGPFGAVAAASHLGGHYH
As to conditions: protein: recombinant; tags: N-terminal GST; dsDNA, one strand shown. The procedure, abridged:
(§1)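 Binding signal is defined as a hexamer's read frequency for one factor over its frequency for the tag-only sample. To obtain reads, GST-fused human transcription factors were expressed in yeast, captured on glutathione beads, barcoded with DNA and pooled with that sample. Pools met 200 nmole of a 16-mer random double-stranded DNA library in Tris/NaCl/DTT/glycerol buffer for 30 min at room temperature before washing, 0.1% formaldehyde crosslinking, proximity ligation (BsaI/T4 ligase, 1 h, 37 °C), PCR and Illumina NextSeq500 sequencing.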

The target in another assay is ETV5 (Homo sapiens, UniProt P41161 1-510). As to conditions: protein: recombinant; tags: N-terminal GST; dsDNA, one strand shown. The procedure, abridged:
as §1

Another assay deals with HSF1 (Homo sapiens, UniProt Q00613 1-529). As to conditions: protein: recombinant; tags: N-terminal GST; chain copies: 3; dsDNA, one strand shown. The procedure, abridged:
as §1

Another assay addresses T2, SPIC (Homo sapiens, UniProt Q8N5J4 1-248).
T2 sequence: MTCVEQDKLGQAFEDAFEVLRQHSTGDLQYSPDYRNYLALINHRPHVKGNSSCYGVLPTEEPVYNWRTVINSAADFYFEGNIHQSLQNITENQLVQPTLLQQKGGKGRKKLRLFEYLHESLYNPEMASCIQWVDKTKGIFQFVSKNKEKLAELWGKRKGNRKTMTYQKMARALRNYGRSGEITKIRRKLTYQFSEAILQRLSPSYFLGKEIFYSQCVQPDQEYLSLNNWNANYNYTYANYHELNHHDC
As to conditions: protein: recombinant; tags: N-terminal GST; dsDNA, one strand shown. The method in brief: as §1

The next assay addresses ELF4 (Homo sapiens, UniProt Q99607 1-663). As to conditions: protein: recombinant; tags: N-terminal GST; dsDNA, one strand shown. The procedure, abridged: as §1
In another assay the target is T3, ELK4 (Homo sapiens, UniProt P28324-2 1-405).
T3 sequence: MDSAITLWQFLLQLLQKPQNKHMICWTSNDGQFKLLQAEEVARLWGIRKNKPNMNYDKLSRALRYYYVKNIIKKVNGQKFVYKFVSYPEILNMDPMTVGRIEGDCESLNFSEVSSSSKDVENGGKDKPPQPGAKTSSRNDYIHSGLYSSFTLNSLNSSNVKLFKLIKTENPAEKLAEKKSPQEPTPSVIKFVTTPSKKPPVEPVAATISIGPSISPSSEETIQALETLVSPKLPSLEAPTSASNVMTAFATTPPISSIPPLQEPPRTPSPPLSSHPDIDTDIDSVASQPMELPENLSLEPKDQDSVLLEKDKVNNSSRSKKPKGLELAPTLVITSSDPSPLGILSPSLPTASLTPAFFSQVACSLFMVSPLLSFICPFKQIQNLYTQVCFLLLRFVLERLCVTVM
As to conditions: protein: recombinant; tags: N-terminal GST; dsDNA, one strand shown. The procedure, abridged: as §1

In another assay the target is T4, ETV2 (Homo sapiens, UniProt O00321 1-342).
T4 sequence: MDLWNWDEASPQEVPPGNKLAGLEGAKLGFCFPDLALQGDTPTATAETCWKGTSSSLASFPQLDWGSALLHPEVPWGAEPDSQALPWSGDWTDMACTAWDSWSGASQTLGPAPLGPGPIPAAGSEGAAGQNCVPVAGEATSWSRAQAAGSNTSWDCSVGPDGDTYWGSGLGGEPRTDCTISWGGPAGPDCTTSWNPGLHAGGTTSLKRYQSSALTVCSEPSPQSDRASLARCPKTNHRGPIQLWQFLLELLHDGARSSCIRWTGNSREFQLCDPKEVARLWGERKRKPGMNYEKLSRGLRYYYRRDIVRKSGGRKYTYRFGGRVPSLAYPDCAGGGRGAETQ
The settings on record: protein: recombinant; tags: N-terminal GST; dsDNA, one strand shown. The procedure, abridged:
as §1

The target of the next assay is T5, ELF3 (Homo sapiens, UniProt P78545 1-371).
T5 sequence: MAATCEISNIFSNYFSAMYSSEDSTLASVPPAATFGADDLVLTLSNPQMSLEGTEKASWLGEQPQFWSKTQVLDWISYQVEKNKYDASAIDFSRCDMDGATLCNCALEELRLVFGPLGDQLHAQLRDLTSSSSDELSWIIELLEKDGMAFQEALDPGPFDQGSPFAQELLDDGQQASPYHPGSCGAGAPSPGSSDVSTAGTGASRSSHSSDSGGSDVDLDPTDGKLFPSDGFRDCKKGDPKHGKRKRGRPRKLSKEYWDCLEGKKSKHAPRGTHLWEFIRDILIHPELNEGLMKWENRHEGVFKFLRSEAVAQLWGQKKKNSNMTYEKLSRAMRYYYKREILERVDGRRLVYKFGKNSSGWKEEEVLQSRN
As to conditions: protein: recombinant; tags: N-terminal GST; dsDNA, one strand shown. The procedure, abridged:
as §1

The target of the next assay is CRX (Homo sapiens, UniProt O43186 1-299). The settings on record: protein: recombinant; tags: N-terminal GST; dsDNA, one strand shown. The procedure, abridged: as §1
Sequence of CRX (O43186 whole entry): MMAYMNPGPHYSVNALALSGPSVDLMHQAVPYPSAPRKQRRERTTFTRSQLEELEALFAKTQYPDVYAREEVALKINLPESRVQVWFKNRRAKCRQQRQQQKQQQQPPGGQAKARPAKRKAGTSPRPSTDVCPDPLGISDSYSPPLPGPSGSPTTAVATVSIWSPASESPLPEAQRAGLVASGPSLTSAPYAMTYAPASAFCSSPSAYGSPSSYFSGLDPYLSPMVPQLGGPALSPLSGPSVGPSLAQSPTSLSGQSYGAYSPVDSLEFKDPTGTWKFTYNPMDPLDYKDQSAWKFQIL
The next assay concerns the target ETV1 (Homo sapiens, UniProt P50549 1-477). As to conditions: protein: recombinant; tags: N-terminal GST; dsDNA, one strand shown. The procedure, abridged:
as §1

The next assay has as its target T6, ERF (Homo sapiens, UniProt P50548 1-548).
T6 sequence: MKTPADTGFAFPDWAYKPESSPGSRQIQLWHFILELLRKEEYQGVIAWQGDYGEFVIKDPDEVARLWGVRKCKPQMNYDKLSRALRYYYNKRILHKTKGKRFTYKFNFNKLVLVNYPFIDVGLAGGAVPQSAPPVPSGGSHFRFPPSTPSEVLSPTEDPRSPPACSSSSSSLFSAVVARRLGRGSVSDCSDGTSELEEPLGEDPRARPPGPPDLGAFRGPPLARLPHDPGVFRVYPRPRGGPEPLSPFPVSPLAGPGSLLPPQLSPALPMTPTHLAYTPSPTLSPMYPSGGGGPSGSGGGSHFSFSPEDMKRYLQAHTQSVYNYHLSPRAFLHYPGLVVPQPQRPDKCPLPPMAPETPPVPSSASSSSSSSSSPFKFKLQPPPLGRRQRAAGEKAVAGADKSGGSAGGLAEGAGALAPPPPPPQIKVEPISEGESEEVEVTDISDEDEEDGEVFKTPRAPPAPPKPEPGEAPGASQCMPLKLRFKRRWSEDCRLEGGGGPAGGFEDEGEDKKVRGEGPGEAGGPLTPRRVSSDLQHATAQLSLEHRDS
The settings on record: protein: recombinant; tags: N-terminal GST; dsDNA, one strand shown. The method in brief:
as §1

The next assay has as its target T7, ETV3L (Homo sapiens, UniProt Q6ZN32 1-361).
T7 sequence: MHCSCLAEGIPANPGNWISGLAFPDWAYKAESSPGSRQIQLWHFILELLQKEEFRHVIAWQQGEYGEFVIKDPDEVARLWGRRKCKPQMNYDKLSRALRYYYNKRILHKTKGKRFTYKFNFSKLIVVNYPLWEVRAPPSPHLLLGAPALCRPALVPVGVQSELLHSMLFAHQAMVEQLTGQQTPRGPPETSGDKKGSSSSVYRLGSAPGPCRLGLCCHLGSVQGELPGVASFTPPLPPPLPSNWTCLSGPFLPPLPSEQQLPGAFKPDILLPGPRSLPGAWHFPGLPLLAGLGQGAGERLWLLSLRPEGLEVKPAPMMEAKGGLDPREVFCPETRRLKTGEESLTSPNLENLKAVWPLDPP
As to conditions: protein: recombinant; tags: N-terminal GST; dsDNA, one strand shown. The procedure, abridged:
as §1

The target of the next assay is T8, ETS2 (Homo sapiens, UniProt P15036 1-469).
T8 sequence: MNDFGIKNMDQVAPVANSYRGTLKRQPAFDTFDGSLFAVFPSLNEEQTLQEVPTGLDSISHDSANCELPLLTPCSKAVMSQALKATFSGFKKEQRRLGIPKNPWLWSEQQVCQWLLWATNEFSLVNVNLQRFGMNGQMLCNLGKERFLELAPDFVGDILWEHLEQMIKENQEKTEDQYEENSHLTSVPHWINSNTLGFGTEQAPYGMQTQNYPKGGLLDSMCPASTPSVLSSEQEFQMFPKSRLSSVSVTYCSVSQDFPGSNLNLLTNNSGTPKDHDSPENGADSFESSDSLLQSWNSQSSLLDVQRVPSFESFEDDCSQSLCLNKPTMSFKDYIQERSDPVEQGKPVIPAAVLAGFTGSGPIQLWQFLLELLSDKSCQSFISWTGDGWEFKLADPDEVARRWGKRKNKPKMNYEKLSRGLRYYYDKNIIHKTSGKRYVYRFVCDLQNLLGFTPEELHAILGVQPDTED
The settings on record: protein: recombinant; tags: N-terminal GST; dsDNA, one strand shown. The procedure, abridged:
as §1

The target in a further assay is T9, SPDEF (Homo sapiens, UniProt O95238 1-335).
T9 sequence: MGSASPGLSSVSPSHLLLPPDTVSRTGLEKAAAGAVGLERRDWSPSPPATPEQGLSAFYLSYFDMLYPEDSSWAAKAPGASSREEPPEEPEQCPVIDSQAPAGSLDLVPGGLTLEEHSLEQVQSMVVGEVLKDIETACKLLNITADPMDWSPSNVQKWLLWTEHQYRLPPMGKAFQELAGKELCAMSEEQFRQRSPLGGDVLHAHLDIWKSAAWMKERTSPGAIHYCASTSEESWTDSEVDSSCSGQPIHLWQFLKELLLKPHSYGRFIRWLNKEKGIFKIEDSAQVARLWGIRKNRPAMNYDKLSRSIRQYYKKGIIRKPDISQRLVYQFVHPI
The settings on record: protein: recombinant; tags: N-terminal GST; dsDNA, one strand shown. The method in brief: as §1

The target in a further assay is T10, ETV7 (Homo sapiens, UniProt Q9Y603 1-341).
T10 sequence: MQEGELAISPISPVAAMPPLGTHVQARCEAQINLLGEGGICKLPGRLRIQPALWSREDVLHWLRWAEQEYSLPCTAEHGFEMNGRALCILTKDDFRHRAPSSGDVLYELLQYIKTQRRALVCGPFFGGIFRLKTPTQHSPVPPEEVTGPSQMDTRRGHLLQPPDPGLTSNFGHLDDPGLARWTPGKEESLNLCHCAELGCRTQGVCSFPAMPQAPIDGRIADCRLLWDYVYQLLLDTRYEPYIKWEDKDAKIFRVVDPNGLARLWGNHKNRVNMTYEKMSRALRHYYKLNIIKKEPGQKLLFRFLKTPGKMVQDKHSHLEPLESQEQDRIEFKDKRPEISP
As to conditions: protein: recombinant; tags: N-terminal GST; dsDNA, one strand shown. The procedure, abridged:
as §1

The next assay has as its target T11, ELF5 (Homo sapiens, UniProt Q9UKW6-2 1-255).
T11 sequence: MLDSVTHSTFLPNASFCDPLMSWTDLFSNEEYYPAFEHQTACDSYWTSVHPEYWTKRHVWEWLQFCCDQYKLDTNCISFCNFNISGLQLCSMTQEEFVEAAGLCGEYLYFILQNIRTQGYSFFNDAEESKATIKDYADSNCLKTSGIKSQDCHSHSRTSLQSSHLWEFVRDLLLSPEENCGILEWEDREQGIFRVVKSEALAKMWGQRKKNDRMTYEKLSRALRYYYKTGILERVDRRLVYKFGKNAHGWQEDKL
The settings on record: protein: recombinant; tags: N-terminal GST; dsDNA, one strand shown. The procedure, abridged: as §1

The target in the next assay is T12, ETV3 (Homo sapiens, UniProt P41162-2 1-143).
T12 sequence: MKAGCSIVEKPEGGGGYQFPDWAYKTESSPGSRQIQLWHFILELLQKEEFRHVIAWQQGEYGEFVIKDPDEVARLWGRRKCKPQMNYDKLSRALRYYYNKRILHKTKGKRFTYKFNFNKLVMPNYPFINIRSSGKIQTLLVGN
As to conditions: protein: recombinant; tags: N-terminal GST; dsDNA, one strand shown. The method in brief:
as §1

In another assay the target is ETV6 (Homo sapiens, UniProt P41212 1-452). The settings on record: protein: recombinant; tags: N-terminal GST; dsDNA, one strand shown. The method in brief: as §1
Sequence of ETV6 (P41212 whole entry): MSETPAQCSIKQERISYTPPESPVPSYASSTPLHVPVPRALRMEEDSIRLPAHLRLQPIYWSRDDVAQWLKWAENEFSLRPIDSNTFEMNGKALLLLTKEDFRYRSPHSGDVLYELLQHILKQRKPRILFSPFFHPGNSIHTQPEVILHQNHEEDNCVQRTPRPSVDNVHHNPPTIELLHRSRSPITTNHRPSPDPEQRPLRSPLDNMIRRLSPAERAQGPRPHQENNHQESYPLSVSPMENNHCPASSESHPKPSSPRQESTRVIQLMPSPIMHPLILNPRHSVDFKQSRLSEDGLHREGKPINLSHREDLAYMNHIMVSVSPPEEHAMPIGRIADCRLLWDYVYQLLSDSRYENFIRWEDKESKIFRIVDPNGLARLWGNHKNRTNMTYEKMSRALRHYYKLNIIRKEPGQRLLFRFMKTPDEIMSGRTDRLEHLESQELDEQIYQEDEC

Sequence of ETV1 (P50549 whole entry): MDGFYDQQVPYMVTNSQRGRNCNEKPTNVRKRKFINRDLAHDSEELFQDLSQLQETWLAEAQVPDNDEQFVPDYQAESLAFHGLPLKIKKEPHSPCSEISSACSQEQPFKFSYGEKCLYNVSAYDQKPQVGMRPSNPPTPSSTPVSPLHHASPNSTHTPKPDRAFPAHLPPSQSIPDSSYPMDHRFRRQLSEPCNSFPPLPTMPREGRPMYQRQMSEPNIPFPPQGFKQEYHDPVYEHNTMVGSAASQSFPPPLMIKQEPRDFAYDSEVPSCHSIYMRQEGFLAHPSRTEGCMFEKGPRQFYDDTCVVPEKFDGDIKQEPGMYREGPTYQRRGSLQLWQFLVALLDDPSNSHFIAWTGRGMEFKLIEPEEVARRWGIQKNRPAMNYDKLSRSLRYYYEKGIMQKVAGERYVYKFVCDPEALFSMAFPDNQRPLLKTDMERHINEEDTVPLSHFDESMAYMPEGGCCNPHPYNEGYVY
Sequence of ELF4 (Q99607 whole entry): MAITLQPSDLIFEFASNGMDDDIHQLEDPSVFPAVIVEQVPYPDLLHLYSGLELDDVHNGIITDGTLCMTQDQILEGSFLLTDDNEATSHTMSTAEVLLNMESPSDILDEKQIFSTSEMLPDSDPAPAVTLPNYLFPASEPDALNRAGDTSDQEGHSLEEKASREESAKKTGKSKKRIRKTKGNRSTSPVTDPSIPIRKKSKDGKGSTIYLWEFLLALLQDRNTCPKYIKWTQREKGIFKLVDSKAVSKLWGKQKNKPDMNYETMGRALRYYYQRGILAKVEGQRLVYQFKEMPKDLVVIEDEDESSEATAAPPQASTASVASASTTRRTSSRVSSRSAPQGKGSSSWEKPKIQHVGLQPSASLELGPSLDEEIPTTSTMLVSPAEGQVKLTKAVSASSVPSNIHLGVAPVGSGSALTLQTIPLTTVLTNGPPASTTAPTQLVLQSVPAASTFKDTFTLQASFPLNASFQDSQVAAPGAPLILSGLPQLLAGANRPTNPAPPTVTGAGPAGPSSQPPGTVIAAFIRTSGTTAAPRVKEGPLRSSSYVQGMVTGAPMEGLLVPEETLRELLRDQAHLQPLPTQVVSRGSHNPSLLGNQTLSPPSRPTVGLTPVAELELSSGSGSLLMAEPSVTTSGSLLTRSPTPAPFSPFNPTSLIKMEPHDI
Sequence of ETV5 (P41161 whole entry): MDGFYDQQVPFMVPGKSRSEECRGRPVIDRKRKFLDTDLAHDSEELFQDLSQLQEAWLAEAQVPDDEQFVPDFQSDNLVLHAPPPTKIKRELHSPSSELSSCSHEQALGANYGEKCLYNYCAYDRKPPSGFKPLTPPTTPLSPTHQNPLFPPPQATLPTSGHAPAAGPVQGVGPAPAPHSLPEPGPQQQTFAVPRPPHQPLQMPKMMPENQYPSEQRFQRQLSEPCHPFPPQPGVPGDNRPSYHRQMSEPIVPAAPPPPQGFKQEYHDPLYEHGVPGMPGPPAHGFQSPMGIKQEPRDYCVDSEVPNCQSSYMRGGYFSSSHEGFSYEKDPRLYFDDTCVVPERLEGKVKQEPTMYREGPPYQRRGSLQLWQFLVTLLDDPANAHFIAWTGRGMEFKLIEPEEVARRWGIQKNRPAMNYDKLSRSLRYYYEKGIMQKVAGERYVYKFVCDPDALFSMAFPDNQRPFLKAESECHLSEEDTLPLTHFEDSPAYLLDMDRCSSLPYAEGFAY
Sequence of HSF1 (Q00613 whole entry): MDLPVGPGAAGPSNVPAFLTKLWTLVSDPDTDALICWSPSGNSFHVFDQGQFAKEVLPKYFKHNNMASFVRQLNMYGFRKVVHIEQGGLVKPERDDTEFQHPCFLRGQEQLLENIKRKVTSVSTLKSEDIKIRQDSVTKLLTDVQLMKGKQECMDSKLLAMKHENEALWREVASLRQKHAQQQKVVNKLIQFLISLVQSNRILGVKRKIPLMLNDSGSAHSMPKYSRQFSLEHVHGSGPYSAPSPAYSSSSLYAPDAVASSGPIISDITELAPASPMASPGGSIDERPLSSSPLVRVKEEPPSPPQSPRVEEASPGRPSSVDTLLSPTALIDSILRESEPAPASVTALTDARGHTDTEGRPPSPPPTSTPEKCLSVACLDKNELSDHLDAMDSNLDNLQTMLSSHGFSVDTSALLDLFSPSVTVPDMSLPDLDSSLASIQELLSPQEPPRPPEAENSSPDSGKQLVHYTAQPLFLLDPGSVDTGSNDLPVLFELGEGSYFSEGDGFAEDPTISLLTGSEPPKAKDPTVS

Take AAAATA: the binding signal with FEV was 1.15 fold enrichment (6-mer frequency, TF over GST control); in the assay with ETV5 it was 1.17 fold enrichment (6-mer frequency, TF over GST control); in the assay with HSF1, 1.34 fold enrichment (6-mer frequency, TF over GST control); with SPIC, 1.16 fold enrichment (6-mer frequency, TF over GST control); in the assay with ELF4, 1.17 fold enrichment (6-mer frequency, TF over GST control); in the assay with ELK4 it was 1.19 fold enrichment (6-mer frequency, TF over GST control). Further, the binding signal was 1.21 fold enrichment (6-mer frequency, TF over GST control) in the assay with ETV2; 1.06 fold enrichment (6-mer frequency, TF over GST control) with ELF3; 1.35 fold enrichment (6-mer frequency, TF over GST control) in the assay with CRX; 1.1 fold enrichment (6-mer frequency, TF over GST control) with ETV1; 1.27 fold enrichment (6-mer frequency, TF over GST control) with ERF; 1.14 fold enrichment (6-mer frequency, TF over GST control) with ETV3L. In addition, the binding signal in the assay with ETS2 was 1.24 fold enrichment (6-mer frequency, TF over GST control); with SPDEF, 1.06 fold enrichment (6-mer frequency, TF over GST control); with ETV7 it was 1.22 fold enrichment (6-mer frequency, TF over GST control); with ELF5 it was 1.2 fold enrichment (6-mer frequency, TF over GST control); in the assay with ETV3 it was 1.13 fold enrichment (6-mer frequency, TF over GST control); with ETV6 it was 1.25 fold enrichment (6-mer frequency, TF over GST control).
